PubChem BioAssay AID1159580 (chemical genetic matrix, 2015)
Out of some 5,500 compounds screened, about 2,000 (36%) were called active. Another 18% or so got no clear call; they are omitted. Rule as the data show it: active = normalized growth mostly below about 0.91 (no sharp cut-off); inconclusive = no clear call, values can overlap the other calls; inactive = mostly above about 0.92. This is one part of the list.

Assay: chemical genetic growth profiling, strain panel (AID 1159580);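 also: tested at 20 µM; growth read once vehicle control cultures reached saturation at 30 °C; 1 = growth at the plate median or of vehicle wells; lower values mean less growth of the strain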
Conditions: S. cerevisiae deletion strains, growth OD

Measured: normalized growth

NC(=O)c1cccnc1
inactive: locus YAL021C, strain ccr4, hits give low values 0.969 | locus YAL026C, strain drs2, hits give low values 0.979 | locus YAL030W, strain snc1, hits give low values 0.958 | locus YBL061C, strain skt5, hits give low values 0.971 | locus YBR009C, strain hhf1, hits give low values 0.974 | locus YBR023C, strain chs3, hits give low values 0.98 | locus YBR171W, strain sec66, hits give low values 0.968 | locus YBR231C, strain swc5, hits give low values 0.995 | locus YBR279W, strain paf1, hits give low values 0.991 | locus YCL011C, strain gbp2, hits give low values 0.979 | locus YCL016C, strain dcc1, hits give low values 0.978 | locus YCL061C, strain MRC1, hits give low values 0.986 | locus YCL069W, strain vba3, hits give low values 0.986 | locus YCR088W, strain abp1, hits give low values 0.97 | locus YDL005C, strain med2, hits give low values 0.966 | locus YDL040C, strain nat1, hits give low values 0.992 | locus YDR001C, strain nth1, hits give low values 0.972 | locus YDR069C, strain doa4, hits give low values 0.972 | locus YDR137W, strain rgp1, hits give low values 0.994 | locus YDR159W, strain sac3, hits give low values 0.97 | locus YDR195W, strain ref2 0.996 | locus YDR297W, strain sur2, hits give low values 0.975 | locus YDR334W, strain swr1, hits give low values 0.928 | locus YDR335W, strain msn5, hits give low values 0.975 | locus YDR392W, strain spt3, hits give low values 0.985 | locus YEL003W, strain gim4, hits give low values 0.975 | locus YEL037C, strain rad23, hits give low values 0.987 | locus YEL061C, strain CIN8 (second series), hits give low values 0.983 | locus YER015W, strain faa2, hits give low values 0.992 | locus YER016W, strain bim1, hits give low values 0.981 | locus YER111C, strain swi4, hits give low values 0.985 | locus YER155C, strain BEM2 (second series), hits give low values 0.98 | locus YFR010W, strain ubp6, hits give low values 0.971 | locus YGL167C, strain pmr1, hits give low values 0.984 | locus YGL173C, strain kem1, hits give low values 0.957 | locus YGL227W, strain vid30, hits give low values 0.959 | locus YGL240W, strain doc1, hits give low values 0.963 | locus YGL253W, strain hxk2, hits give low values 0.998 | locus YHR013C, strain ard1, hits give low values 0.972 | locus YHR027C, strain rpn1, hits give low values 0.959 | locus YHR030C, strain SLT2, hits give low values 0.971 | locus YHR079C, strain IRE1, hits give low values 0.961 | locus YHR142W, strain chs7, hits give low values 0.976 | locus YJL092W, strain hpr5, hits give low values 0.982 | locus YJL095W, strain BCK1 (second series), hits give low values 0.979 | locus YJL095W, strain BCK1, hits give low values 0.974 | locus YJL115W, strain asf1, hits give low values 0.96 | locus YJL129C, strain trk1, hits give low values 0.996 | locus YJL154C, strain vps35, hits give low values 0.964 | locus YJL164C, strain tpk1, hits give low values 0.992 | locus YJL166W, strain qcr8, hits give low values 0.978 | locus YJL187C, strain SWE1, hits give low values 0.982 | locus YJR066W, strain TOR1, hits give low values 0.928 | locus YKL160W, strain elf1, hits give low values 0.991 | locus YKR026C, strain gcn3, hits give low values 0.976 | locus YKR091W, strain srl3, hits give low values 0.986 | locus YLL001W, strain dnm1, hits give low values 0.991 | locus YLL026W, hits give low values 0.951 | locus YLL041C, strain sdh2, hits give low values 0.982 | locus YLR027C, strain aat2, hits give low values 0.948 | locus YLR113W, strain HOG1, hits give low values 0.973 | locus YLR221C, strain rsa3, hits give low values 0.974 | locus YLR258W, strain gsy2, hits give low values 0.984 | locus YLR262C, strain YPT6 (second series), hits give low values 0.965 | locus YLR320W, strain mms22, hits give low values 1 | locus YLR342W, strain FKS1, hits give low values 0.983 | locus YLR357W, strain rsc2, hits give low values 0.979 | locus YLR370C, strain arc18, hits give low values 0.986 | locus YLR384C, strain iki3, hits give low values 0.987 | locus YML120C, strain ndi1, hits give low values 0.982 | locus YMR058W, strain fet3, hits give low values 0.979 | locus YMR125W, strain sto1, hits give low values 0.963 | locus YMR129W, hits give low values 0.99 | locus YMR205C, strain PFK2, hits give low values 0.962 | locus YMR231W, strain pep5, hits give low values 0.978 | locus YNL071W, strain lat1, hits give low values 0.975 | locus YNL183C, strain NPR1, hits give low values 0.949 | locus YNL209W, strain ssb2, hits give low values 0.979 | locus YNL248C, strain rpa49, hits give low values 0.973 | locus YNL322C, strain KRE1 (second series), hits give low values 0.98 | locus YNR049C, strain mso1, hits give low values 0.966 | locus YOR001W, strain rrp6, hits give low values 0.983 | locus YOR070C, strain gyp1, hits give low values 0.983 | locus YOR080W, strain dia2, hits give low values 0.978 | locus YOR083W, strain WHI5, hits give low values 0.986 | locus YOR106W, strain vam3, hits give low values 0.986 | locus YOR231W, strain MKK1, hits give low values 0.975 | locus YOR265W, strain rbl2, hits give low values 0.983 | locus YOR270C, strain vph1, hits give low values 0.978 | locus YOR290C, strain snf2, hits give low values 0.996 | locus YPL051W, strain arl3, hits give low values 0.999 | locus YPL078C, strain atp4, hits give low values 0.98 | locus YPL106C, strain sse1, hits give low values 0.927 | locus YPL240C, strain hsp82, hits give low values 0.978 | locus YPL256C, strain CLN2, hits give low values 0.992
